Values joined by “and” are separate entries in the source; they are usually repeats but may differ in a detail not shown here. Equal values may be shown once. The whole screen tested about 200,000 compounds, of which about 720 (0.36%) were called active. Roughly 8% stayed inconclusive and do not appear here. Calls follow the shape of the dose curve; as a rule, active = well fitted activation curve with a large enough effect; inconclusive = small, poorly fitted or top-dose-only effect, or effect the other way, or another doubt; inactive = flat fitted curve, though single readings scatter. The list shows a part of the results.
Potency is read from the fitted curve at half-maximal effect.

In the test the target is Lysosomal alpha-glucosidase (Homo sapiens) (UniProt P10253). The test is described as follows: qHTS Assay for Activators of Human alpha-Glucosidase as a Potential Chaperone Treatment of Pompe Disease. Also: nearly all actives have a fitted effect of over 80% in size. Particulars: purified enzyme, 4-MU-alpha-glucoside fluorescence, 20 min; series mostly up to 76.9 µM. The text has this: NIH Chemical Genomics Center [NCGC] NIH Molecular Libraries Probe Production centers Network [MLPCN] MLPCN Grant: 1R03MH084841-01 Assay Submitter (PI): Wei Zheng NCGC Assay Overview: Alpha-glucosidase is responsible for hydrolysis of terminal, non-reducing 1,4-linked alpha-D-glucose residues with release of alpha-D-glucose. It is a lysosomal hydrolase that is required for the degradation of a small percentage (1-3%) of cellular glycogen in human. Deficiency of this enzyme results in glycogen-storage disease type II (GSDII), also referred to as Pompe disease, an autosomal recessive disorder. Structurally normal glycogen is accumulated in lysosomes and cytoplasm in affected patients, primarily in muscle tissues. Excessive glycogen storage within lysosomes may interrupt normal functioning of other organelles and leads to cellular injury. In turn, this leads to enlargement and dysfunction of the entire organ involved (eg, cardiomyopathy and muscle weakness). It has reported that the improper folding and trafficking of alpha-glucosidase resulting from the genetic mutations may account for a significant number of Pompe patients. […] We optimized this alpha-glucosidase assay in 1536-well plate format for identifying the novel small molecule inhibitors with the structures other than the sugar analogs in order to develop the new pharmacological chaperones, but are also able to detect potential activators. In conjunction with assays against alpha-galactosidase (AID 1467), fluorogenic false positive compounds can be identified.
NCGC Assay Protocol Summary: This is a fluorogenic enzyme assay with 4-methylumbelliferyl-alpha-D-[…] as the substrate and human alpha-glucosidase as the enzyme preparation. Upon the hydrolysis of this fluorogenic substrate, the resulting product, 1. 4-methyllumbelliferone, can be excited at 365 nm and emits at 440 nm which can be detected by a standard fluorescence plate reader. Data were normalized to the controls for basal activity (without enzyme) and 100% activity (with enzyme). In the AC50 values were determined from concentration-response data modeled with the standard Hill equation. Assay buffer: 50 mM citric acid (titrated with potassium phosphate to pH 5.0), 0.005% Tween-20, pH 5.0. (pH 5.0 is an optimal condition for this enzyme assay) 1536-well assay protocol for the human alpha-glucosidase: (1) Add 2 ul/well of enzyme (4 nM final) (2) Add 23 nL compounds in DMSO solution. The final titration was 0.7 nM to 77 uM. (3) Add 1 ul of substrate (400 uM final) (4) Incubate at room temperature for 20 min. (5) Add 2 ul stop solution (1M NaOH and 1M Glycine mixture, pH 10) (6) Detect the assay plate in a ViewLux plate reader (PerkinElmer) with Ex=365 nm and Em=440nm. Keywords: Alpha-glucosidase, Pompe Disease, pharmacological chaperone, chaperone therapy, high throughput screening, alpha-glucosidase inhibitor, MLSMR, MLSCN, NIH Roadmap, qHTS and NCGC
On the technique in general: Quantitative high-throughput screening tests each substance at several concentrations.
For `CCc1cc2c3c(c(=O)oc2cc1O)CCCC3`, the Potency is 28.2 µM (active).

Regarding `O=c1c(-c2nc3ccccc3s2)cccn1Cc1ccc(Cl)cc1`, the Potency is 10 µM (active).

In the case of `O=C(O)c1cc2c(ccc3ccccc32)oc1=O`, the Potency is 35.5 µM (active).

Regarding `CC(=O)Nc1cc2ccc(OC(C)=O)cc2oc1=O`, the Potency was 35.5 µM (active).

Take `Cc1ccc(-n2c3nc(=O)[nH]c(=O)c-3cc3c(C)nn(-c4ccccc4)c32)c(C)c1`: the Potency was 25.1 µM (active).

Regarding `O=C(NCCc1ccccc1)c1cnc2ccccn2c1=O`, the Potency was 25.1 µM (active).

Consider `Cc1cccc(S(=O)(=O)Nc2ccc(-c3nc4ccc(C)cc4s3)cc2)c1`, for which the Potency is 31.6 µM (active).

`Cc1cccc(-n2c3nc(=O)[nH]c(=O)c-3cc3c(C)nn(-c4ccccc4)c32)c1C`: the Potency is 22.4 µM (active).

With `CC(=O)Nc1cc2c(ccc3ccccc32)oc1=O`, the Potency is 25.1 µM (active).

Turning to `Cc1[nH]c2ccccc2c1C(O)CN1CCN(c2cccc(C(F)(F)F)c2)CC1` (stereo not drawn), the Potency was 35.5 µM (active).

As for `CCCn1c(-c2cccs2)nc2nc3ccccc3nc21`, the Potency is 35.5 µM (active).

On to `Cc1ccc(-c2cc(C(=O)NCCCn3ccnc3)c3ccccc3n2)s1`, for which the Potency is 28.2 µM (active).

Take `O=c1c(-c2nc3ccccc3s2)cccn1Cc1ccc(Cl)c(Cl)c1`: the Potency was 28.2 µM (active).

As to `COC(=O)C1=CN(Cc2ccc(OC)cc2)C=C(C(=O)OC)C1c1ccsc1`, the Potency is 25.1 µM (active).

With `COc1cc(=O)n(C)c2cc(N(C)C)ccc12`, the Potency was 31.6 µM (active).

Turning to `COc1cc2nc(N3CCN(C(=O)C4COc5ccccc5O4)CC3)nc(N)c2cc1OC` (stereo not drawn), the Potency is 39.8 µM (active).

`O=C(O)C(=O)/C(=C\c1cccc(Cl)c1)c1ccc2ccccc2n1`: the Potency is 28.2 µM (active).

In the case of `COc1ccc(-c2c(C#N)c(N)nc3c2CCc2ccccc2-3)cc1OC`, the Potency was 35.5 µM (active).

For `Cc1ccc(-c2cn3cccnc3n2)cc1`, the Potency is 35.5 µM (active).

Regarding `CCOC(=O)c1cc2c(ccc3ccccc32)oc1=O`, the Potency is 35.5 µM (active).

As for `Nc1cc(C(=O)O)c(Oc2ccc(Cl)cc2Cl)cc1C(=O)O`, the Potency is 35.5 µM (active).

For `O=C(c1cc2c(ccc3ccccc32)oc1=O)N1CCCC1`, the Potency is 31.6 µM (active).

`C=CCn1c(-c2cccs2)nc2nc3ccccc3nc21`: the Potency is 35.5 µM (active).

Turning to `CC(C)c1cc(NCCCN2CCOCC2)n2c(nc3ccccc32)c1C#N`, the Potency is 31.6 µM (active).

`COc1cc2nc(N(C)CCCNC(=O)C3CCCO3)nc(N)c2cc1OC` (stereo not drawn): the Potency is 35.5 µM (active).

As for `Cc1cccc(-n2c3nc(=O)[nH]c(=O)c-3cc3c(C)nn(-c4ccccc4)c32)c1`, the Potency is 20 µM (active).

In the case of `COC(=O)C1=CN(Cc2ccc(OC)cc2)C=C(C(=O)OC)C1c1cccs1`, the Potency is 25.1 µM (active).

Regarding `CCC(C)n1c(-c2cccs2)nc2nc3ccccc3nc21` (stereo not drawn), the Potency was 35.5 µM (active).

For the molecule `O=c1oc2cc(O)ccc2c2c1CCCC2`, the Potency was 35.5 µM (active).

For `COCCCn1cnc2oc3nc4ccccc4nc3c2c1=O`, the Potency is 35.5 µM (active).

`CC(C)Cn1c(-c2cccs2)nc2nc3ccccc3nc21`: the Potency was 35.5 µM (active).

As for `Cc1ccc(Cn2cccc(-c3nc4ccccc4s3)c2=O)cc1`, the Potency is 28.2 µM (active).

`C=CCn1c(-c2ccc(OC)cc2)nc2nc3ccccc3nc21`: the Potency was 35.5 µM (active).

`COc1ccc(-c2cn3cccnc3n2)cc1`: the Potency was 35.5 µM (active).

With `N#Cc1c(C(F)(F)F)cc(-c2cccs2)nc1SCc1cccnc1`, the Potency is 35.5 µM (active).

Consider `Cc1cc(NCCCN2CCOCC2)n2c(nc3ccccc32)c1C#N`, for which the Potency was 31.6 µM (active).

As for `FC(F)(F)Oc1ccc(-c2cn3cccnc3n2)cc1`, the Potency is 35.5 µM (active).

Regarding `N=c1oc2cc(O)ccc2cc1C(=O)Nc1ccccn1`, the Potency is 35.5 µM (active).

For `O=c1c(-c2nc3ccccc3s2)cccn1Cc1ccccc1`, the Potency is 39.8 µM (active).

Regarding `CC1(C)CN(c2ccc(-c3ccnc4ncnn34)cc2)C1=O`, the Potency is 28.2 µM (active).

Turning to `Cc1cccn2c(=O)c3cc(C(=O)NCCCN4CCCC4=O)n(C)c3nc12`, the Potency is 35.5 µM (active).

Turning to `N=c1oc2cc(O)ccc2cc1C(=O)Nc1nc2ccccc2s1`, the Potency is 35.5 µM (active).

For `COc1cc2nc(N3CCN(C(=O)C4CCCO4)CC3)nc(N)c2cc1OC` (stereo not drawn), the Potency was 35.5 µM (active) and 39.8 µM (active).

Regarding `CCOC(=O)c1cccc(-n2c(-c3ccc(OC)cc3)nc3nc4ccccc4nc32)c1`, the Potency is 5.01 µM (active).

In the case of `Cc1cccn2c(=O)c3cc(C(=O)N4CCN(C(=O)c5ccco5)CC4)n(C)c3nc12`, the Potency is 35.5 µM (active).

As for `Cc1ccc2nc3c(cc(C(=O)NCCCn4ccnc4)n3C)c(=O)n2c1`, the Potency is 35.5 µM (active).

Take `CC(C)N(C(=O)COC(=O)c1cc(Cl)cc(Cl)c1N)C(C)C`: the Potency was 35.5 µM (active).

In the case of `N=c1oc2ccc3ccccc3c2cc1-c1nnc2n1CCCCC2`, the Potency is 35.5 µM (active).

Consider `C=CCn1c(N)c(S(=O)(=O)c2cccs2)c2nc3ccccc3nc21`, for which the Potency was 35.5 µM (active).

Take `CCCn1c(=NC(C)=O)c(C(=O)OCC)cc2c(=O)n3ccccc3nc21`: the Potency was 35.5 µM (active).

In the case of `Cc1cc(=O)oc2cc(OC(=O)c3ccccc3)ccc12`, the Potency was 25.1 µM (active).

Take `Cc1ccccc1-n1c(=O)c(C#N)cc2c(=O)n3ccccc3nc21`: the Potency is 35.5 µM (active).

`CCCC(=O)Oc1ccc2c(C)cc(=O)oc2c1`: the Potency was 35.5 µM (active).

Take `CCOC(=O)c1cnc2cc(C)ccn2c1=O`: the Potency is 35.5 µM (active).

Consider `COc1ccc(-n2c(N)c(C(=O)NCC3CCCO3)c3nc4ccccc4nc32)c(OC)c1` (stereo not drawn), for which the Potency is 31.6 µM (active).

Consider `CCCCN(CC)CCCNC(=O)c1cc2cc3ccc(OC)cc3nc2o1`, for which the Potency was 31.6 µM (active).

For the molecule `c1coc(-c2nc3nc4ccccc4nc3n2CC2CCCO2)c1` (stereo not drawn), the Potency was 25.1 µM (active).

`CC(OC(=O)c1cc2c(ccc3ccccc32)oc1=O)c1nc2ccccc2s1` (stereo not drawn): the Potency was 28.2 µM (active).

In the case of `COc1ccc(-c2cc(C(F)(F)F)n3nc(C(=O)NCCN4CCOCC4)cc3n2)cc1`, the Potency is 44.7 µM (active).

For the molecule `CCCOc1ccccc1C1C(C(=O)OC)=CN(C(C)C)C=C1C(=O)OC`, the Potency was 39.8 µM (active).

With `COC(=O)C1=CN(C(C)C)C=C(C(=O)OC)C1c1cccc(OC)c1`, the Potency is 28.2 µM (active).

Consider `O=c1c2ccccc2[nH]c2ccc(F)cc12`, for which the Potency is 31.6 µM (active).

Regarding `CCN(CC)CCCNC(=O)CCC(=O)Nc1ccc2nc(N3CCC(C)CC3)cc(C)c2c1`, the Potency was 39.8 µM (active).

Source of the values: PubChem BioAssay AID2242 (National Center for Advancing Translational Sciences (NCATS), 2010).
